About 7,900 targets were measured; listed, in parts, are those with a hit and a random draw of the rest. About 0.6% of all pairs of compound and target were hits.
Columns and labels:
Experiment in all cases: log2 fold change, soluble protein after heating vs DMSO (PISA); higher = thermal stabilisation; K562 cells, 10 uM, 30 min; active = over 0.2 and 3.5 SD of the protein, either way, in both replicates (recomputed)
bafetinib = compound: Cc1ccc(NC(=O)c2ccc(CN3CC[C@H](N(C)C)C3)c(C(F)(F)F)c2)cc1Nc1nccc(-c2cncnc2)n1 [bafetinib]
Procedure, shortened: (§1)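 K562 cells at 2×10^6 cells/mL were given 10 μM compound for 30 min. Aliquots then went through 3 min of heating across 48°C-58°C, were pooled, and were extracted in PBS with 0.5% NP-40 at 4°C, and the supernatant after 21,000xg for 90 min was quantified by TMTpro 16plex LC-MS/MS with channel sums equalised. Thermal stability relative to control samples, from duplicates, is given as log2 fold change.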

[1] = compound: Cc1cccc(CC(=O)N2CCc3c2ccc(-c2cn(C)c4ncnc(N)c24)c3F)n1
Procedure, shortened: as §1

nilotinib = compound: Cc1cn(-c2cc(NC(=O)c3ccc(C)c(Nc4nccc(-c5cccnc5)n4)c3)cc(C(F)(F)F)c2)cn1 [nilotinib]
Procedure, shortened: as §1

[2] = compound: Cc1nc(Nc2n[nH]c3c2CN(C(=O)N[C@H](CN(C)C)c2ccccc2)C3(C)C)c2sccc2n1
Procedure, shortened: as §1

dasatinib = compound: Cc1nc(Nc2ncc(C(=O)Nc3c(C)cccc3Cl)s2)cc(N2CCN(CCO)CC2)n1 [dasatinib]
Procedure, shortened: as §1

[3] = compound: Cc1ncc(-c2ccnc(Nc3ccc(S(C)(=O)=O)cc3)n2)n1C(C)C
Procedure, shortened: as §1

[4] = compound: Cn1cc(-c2ccc3c(c2)CCN3C(=O)Cc2cccc(C(F)(F)F)c2)c2c(N)ncnc21
Procedure, shortened: as §1

[5] = compound: Cn1cc(-c2ccc3nnc(C(F)(F)c4ccc5ncccc5c4)n3n2)cn1
Procedure, shortened: as §1

tipifarnib = compound: Cn1cncc1[C@@](N)(c1ccc(Cl)cc1)c1ccc2c(c1)c(-c1cccc(Cl)c1)cc(=O)n2C [tipifarnib]
Procedure, shortened: as §1

mubritinib = compound: FC(F)(F)c1ccc(/C=C/c2nc(COc3ccc(CCCCn4ccnn4)cc3)co2)cc1 [mubritinib]
Procedure, shortened: as §1

[6] = compound: NC(=O)Nc1cc(-c2cccc(F)c2)sc1C(=O)N[C@H]1CCCNC1
Procedure, shortened: as §1

[7] = compound: NC(=O)c1cnc(N[C@@H]2CCCC[C@@H]2N)nc1Nc1cccc(-n2nccn2)c1
Procedure, shortened: as §1

[8] = compound: NC1(c2ccc(-c3nc4ccn5c(=O)[nH]nc5c4cc3-c3ccccc3)cc2)CCC1
Procedure, shortened: as §1

[9] = compound: NCC(=O)Nc1ccc(-n2nc(C(F)(F)F)cc2-c2ccc3c(ccc4ccccc43)c2)cc1
Procedure, shortened: as §1

entinostat = compound: Nc1ccccc1NC(=O)c1ccc(CNC(=O)OCc2cccnc2)cc1 [entinostat]
Procedure, shortened: as §1

vorinostat = compound: O=C(CCCCCCC(=O)Nc1ccccc1)NO [vorinostat]
Procedure, shortened: as §1

citarinostat = compound: O=C(CCCCCCNC(=O)c1cnc(N(c2ccccc2)c2ccccc2Cl)nc1)NO [citarinostat]
Procedure, shortened: as §1

silmitasertib = compound: O=C(O)c1ccc2c(c1)nc(Nc1cccc(Cl)c1)c1ccncc12 [silmitasertib]
Procedure, shortened: as §1

[10] = compound: O=C1NC(=O)C(c2cnc3ccccn23)=C1c1cn2c3c(cc(F)cc13)CN(C(=O)N1CCCCC1)CC2
Procedure, shortened: as §1

[11] = compound: c1cc(OCCN2CCCCC2)cc(-c2n[nH]c3ccc(-c4nnc[nH]4)cc23)c1
Procedure, shortened: as §1

Measured: log2 fold change

WDR11 (UniProt Q9BZH6)
Chain of UniProt Q9BZH6 (Q9BZH6 whole entry, looked up): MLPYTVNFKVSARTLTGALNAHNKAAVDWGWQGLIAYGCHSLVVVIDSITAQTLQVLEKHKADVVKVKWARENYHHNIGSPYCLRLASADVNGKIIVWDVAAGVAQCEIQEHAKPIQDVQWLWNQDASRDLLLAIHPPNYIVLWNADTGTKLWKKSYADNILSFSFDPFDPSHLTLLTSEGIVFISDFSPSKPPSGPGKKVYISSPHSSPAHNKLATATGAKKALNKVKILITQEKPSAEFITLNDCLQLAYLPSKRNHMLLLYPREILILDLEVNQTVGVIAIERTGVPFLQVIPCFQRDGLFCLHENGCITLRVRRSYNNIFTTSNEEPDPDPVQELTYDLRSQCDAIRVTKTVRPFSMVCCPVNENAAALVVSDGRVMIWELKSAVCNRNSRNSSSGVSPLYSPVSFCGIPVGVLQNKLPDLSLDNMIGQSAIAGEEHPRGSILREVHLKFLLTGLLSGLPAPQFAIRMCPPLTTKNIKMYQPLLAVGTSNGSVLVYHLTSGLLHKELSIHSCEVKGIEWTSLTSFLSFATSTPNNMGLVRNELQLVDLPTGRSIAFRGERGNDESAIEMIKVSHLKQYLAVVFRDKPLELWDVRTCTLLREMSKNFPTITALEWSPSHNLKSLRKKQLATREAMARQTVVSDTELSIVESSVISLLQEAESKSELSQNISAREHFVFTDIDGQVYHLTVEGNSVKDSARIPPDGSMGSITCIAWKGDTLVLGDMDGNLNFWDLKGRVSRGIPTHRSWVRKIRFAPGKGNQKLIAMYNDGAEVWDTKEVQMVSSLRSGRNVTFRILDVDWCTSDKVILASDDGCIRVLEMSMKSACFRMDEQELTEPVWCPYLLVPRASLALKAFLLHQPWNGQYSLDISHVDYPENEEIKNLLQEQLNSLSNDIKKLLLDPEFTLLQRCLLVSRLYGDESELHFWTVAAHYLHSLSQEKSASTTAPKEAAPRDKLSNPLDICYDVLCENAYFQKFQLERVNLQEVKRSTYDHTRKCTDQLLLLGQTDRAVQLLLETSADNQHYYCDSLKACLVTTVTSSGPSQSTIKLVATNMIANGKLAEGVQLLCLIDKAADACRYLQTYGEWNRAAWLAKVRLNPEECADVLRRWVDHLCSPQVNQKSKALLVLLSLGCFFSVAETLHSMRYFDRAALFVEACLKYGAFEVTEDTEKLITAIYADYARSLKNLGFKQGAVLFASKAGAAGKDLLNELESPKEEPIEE
inactive: bafetinib 0.063 | [1] -0.067 | nilotinib -0.229 | [2] 0.051 | dasatinib 0.056 | [3] -0.121 | [4] -0.018 | [5] 0.046 | tipifarnib 0.038 | mubritinib 0.051 | [6] 0.039 | [7] -0.164 | [8] -0.087 | [9] -0.192 | entinostat -0.024 | vorinostat -0.007 | citarinostat -0.067 | silmitasertib -0.025 | [10] -0.016 | [11] -0.036

UXT isoform 2 (UniProt Q9UBK9)
Chain of UniProt Q9UBK9 (Q9UBK9 whole entry, looked up): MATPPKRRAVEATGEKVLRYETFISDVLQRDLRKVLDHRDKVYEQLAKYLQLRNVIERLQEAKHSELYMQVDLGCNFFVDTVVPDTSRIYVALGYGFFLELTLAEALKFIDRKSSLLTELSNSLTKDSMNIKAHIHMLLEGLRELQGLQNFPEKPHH
inactive: bafetinib 0.016 | [1] 0.036 | nilotinib 0.04 | [2] -0.068 | dasatinib -0.033 | [3] 0.001 | [4] 0.11 | [5] 0.026 | tipifarnib -0.144 | mubritinib 0.014 | [6] -0.041 | [7] -0.067 | [8] -0.108 | [9] -0.011 | entinostat 0.004 | vorinostat 0.047 | citarinostat 0.129 | silmitasertib -0.033 | [10] -0.051 | [11] 0.007

TPP1 (UniProt O14773)
Chain of UniProt O14773 (O14773 whole entry, looked up): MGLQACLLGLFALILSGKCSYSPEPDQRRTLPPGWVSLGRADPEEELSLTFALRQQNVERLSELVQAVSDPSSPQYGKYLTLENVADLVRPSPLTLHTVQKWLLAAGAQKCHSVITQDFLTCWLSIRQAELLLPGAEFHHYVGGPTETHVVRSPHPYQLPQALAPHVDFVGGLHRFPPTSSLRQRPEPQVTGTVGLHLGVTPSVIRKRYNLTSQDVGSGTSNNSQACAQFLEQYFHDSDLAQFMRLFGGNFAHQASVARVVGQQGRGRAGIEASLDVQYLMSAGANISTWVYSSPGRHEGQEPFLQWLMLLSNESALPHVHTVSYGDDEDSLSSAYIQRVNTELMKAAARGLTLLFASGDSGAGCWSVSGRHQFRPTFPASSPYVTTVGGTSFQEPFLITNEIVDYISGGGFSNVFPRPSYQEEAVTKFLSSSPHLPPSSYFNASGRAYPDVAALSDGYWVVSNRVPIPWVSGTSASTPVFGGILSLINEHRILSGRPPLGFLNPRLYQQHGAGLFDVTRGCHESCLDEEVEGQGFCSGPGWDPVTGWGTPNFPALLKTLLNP
inactive: [1] 0.007 | nilotinib 0.008 | [2] -0.031 | dasatinib -0.051 | [3] 0.022 | [4] -0.025 | [5] 0 | tipifarnib 0.049 | mubritinib -0.001 | [6] -0.036 | [7] -0.037 | [8] -0.174 | [9] -0.08 | entinostat 0.036 | vorinostat 0.031 | citarinostat 0.035 | silmitasertib -0.036 | [10] -0.014 | [11] -0.091
active: bafetinib -0.48

WDR37 isoform 2 (UniProt Q9Y2I8)
inactive: bafetinib 0.039 | [1] -0.093 | nilotinib -0.073 | [2] 0.039 | dasatinib 0.005 | [3] -0.05 | [4] -0.024 | [5] 0.017 | tipifarnib 0.083 | mubritinib -0.021 | [6] -0.041 | [7] -0.01 | [8] -0.052 | [9] -0.08 | entinostat -0.004 | vorinostat -0.068 | citarinostat -0.012 | silmitasertib -0.059 | [10] 0.032 | [11] -0.162

USP14 (UniProt P54578)
Chain of UniProt P54578 (P54578 whole entry, looked up): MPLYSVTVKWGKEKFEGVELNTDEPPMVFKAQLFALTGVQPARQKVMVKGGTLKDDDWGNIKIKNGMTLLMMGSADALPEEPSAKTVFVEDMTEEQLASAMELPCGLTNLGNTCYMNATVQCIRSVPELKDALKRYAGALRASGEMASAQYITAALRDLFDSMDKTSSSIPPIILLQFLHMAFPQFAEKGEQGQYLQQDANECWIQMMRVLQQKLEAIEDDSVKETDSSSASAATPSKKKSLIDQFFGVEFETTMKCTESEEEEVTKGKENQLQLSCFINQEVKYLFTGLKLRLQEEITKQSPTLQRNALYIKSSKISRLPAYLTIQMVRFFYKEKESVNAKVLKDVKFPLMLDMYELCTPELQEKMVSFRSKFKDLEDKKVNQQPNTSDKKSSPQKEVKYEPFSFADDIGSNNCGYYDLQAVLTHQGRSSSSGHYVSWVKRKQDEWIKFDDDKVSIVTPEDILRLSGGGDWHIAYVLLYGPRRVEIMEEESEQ
inactive: bafetinib -0.03 | [1] 0.012 | nilotinib -0.006 | [2] -0.026 | dasatinib -0.087 | [3] 0.015 | [4] -0.001 | [5] -0.065 | tipifarnib -0.067 | mubritinib 0.029 | [6] -0.008 | [7] -0.006 | [8] -0.161 | [9] -0.057 | entinostat 0.025 | vorinostat -0.03 | citarinostat 0.051 | silmitasertib 0.007 | [10] -0.029 | [11] 0.005

UPF3B (UniProt Q9BZI7)
Chain of UniProt Q9BZI7 (Q9BZI7 whole entry, looked up): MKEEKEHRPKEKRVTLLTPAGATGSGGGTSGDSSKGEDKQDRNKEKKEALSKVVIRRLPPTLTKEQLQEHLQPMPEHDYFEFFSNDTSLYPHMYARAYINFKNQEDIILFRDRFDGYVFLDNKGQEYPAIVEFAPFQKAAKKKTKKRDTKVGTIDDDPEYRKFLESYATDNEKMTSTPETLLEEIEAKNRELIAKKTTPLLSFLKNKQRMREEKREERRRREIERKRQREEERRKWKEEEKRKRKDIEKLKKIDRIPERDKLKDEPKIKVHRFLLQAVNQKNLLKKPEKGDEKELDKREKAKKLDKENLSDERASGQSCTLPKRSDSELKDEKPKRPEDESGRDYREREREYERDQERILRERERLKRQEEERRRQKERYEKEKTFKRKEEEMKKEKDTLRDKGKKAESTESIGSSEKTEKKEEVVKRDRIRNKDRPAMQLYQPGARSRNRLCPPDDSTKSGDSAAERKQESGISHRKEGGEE
inactive: bafetinib 0.108 | [1] 0.055 | nilotinib -0.15 | [2] 0.098 | dasatinib 0.143 | [3] -0.085 | [4] -0.225 | [5] -0.24 | tipifarnib 0.106 | mubritinib -0.098 | [6] 0.092 | [7] 0.11 | [8] 0.315 | [9] 0.096 | entinostat -0.079 | vorinostat 0 | citarinostat -0.125 | silmitasertib 0.149 | [10] 0.245 | [11] -0.278

UTP4 (UniProt Q969X6)
Chain of UniProt Q969X6 (Q969X6 whole entry, looked up): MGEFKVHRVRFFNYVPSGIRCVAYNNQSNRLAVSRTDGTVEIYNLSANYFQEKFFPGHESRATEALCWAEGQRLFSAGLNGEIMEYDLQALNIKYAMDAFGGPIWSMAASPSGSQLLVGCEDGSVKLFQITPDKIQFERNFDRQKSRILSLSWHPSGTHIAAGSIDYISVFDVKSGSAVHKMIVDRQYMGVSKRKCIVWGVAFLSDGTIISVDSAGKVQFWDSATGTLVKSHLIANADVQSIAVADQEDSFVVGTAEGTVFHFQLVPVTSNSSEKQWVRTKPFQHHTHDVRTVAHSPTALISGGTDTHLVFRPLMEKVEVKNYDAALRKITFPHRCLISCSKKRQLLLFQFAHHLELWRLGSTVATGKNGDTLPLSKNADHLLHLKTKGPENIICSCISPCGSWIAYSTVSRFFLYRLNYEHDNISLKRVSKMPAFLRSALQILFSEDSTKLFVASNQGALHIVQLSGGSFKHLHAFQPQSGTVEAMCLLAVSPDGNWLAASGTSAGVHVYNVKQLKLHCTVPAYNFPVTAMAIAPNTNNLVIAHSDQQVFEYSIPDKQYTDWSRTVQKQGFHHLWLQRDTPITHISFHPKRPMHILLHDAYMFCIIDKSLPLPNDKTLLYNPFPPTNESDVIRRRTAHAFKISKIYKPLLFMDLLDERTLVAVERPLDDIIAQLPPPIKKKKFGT
inactive: bafetinib -0.04 | [1] -0.013 | nilotinib 0.021 | [2] 0.035 | dasatinib 0.039 | [3] 0.143 | [4] -0.042 | [5] -0.014 | tipifarnib 0.058 | mubritinib -0.025 | [6] 0.049 | [7] 0.033 | [8] 0.075 | [9] 0.05 | entinostat -0.037 | vorinostat -0.051 | citarinostat -0.002 | silmitasertib 0.064 | [10] 0.06 | [11] -0.03

TRIM28 (UniProt Q13263)
inactive: bafetinib 0.005 | [1] 0.011 | nilotinib -0.013 | [2] -0.035 | dasatinib -0.014 | [3] 0.013 | [4] -0.02 | [5] 0.004 | tipifarnib -0.035 | mubritinib 0.009 | [6] -0.006 | [7] -0.008 | [8] -0.038 | [9] -0.007 | entinostat 0.038 | vorinostat 0.032 | citarinostat 0.036 | silmitasertib 0.036 | [10] -0.048 | [11] -0.009

UBE4B isoform 4 (UniProt O95155)
inactive: bafetinib -0.003 | [1] 0.053 | nilotinib -0.051 | [2] -0.011 | dasatinib -0.069 | [3] -0.024 | [4] -0.019 | [5] -0.011 | tipifarnib -0.024 | mubritinib 0.032 | [6] 0.005 | [7] -0.055 | [8] -0.113 | [9] -0.056 | entinostat 0.019 | vorinostat 0.023 | citarinostat 0.02 | silmitasertib 0.042 | [10] -0.082 | [11] -0.014

WASH2P (UniProt Q6VEQ5)
active: [8] -0.314
inactive: bafetinib -0.06 | [1] 0.017 | nilotinib -0.069 | [2] -0.019 | dasatinib 0.03 | [3] 0.01 | [4] -0.008 | [5] 0.011 | tipifarnib 0.043 | mubritinib 0.06 | [6] 0.067 | [7] -0.088 | [9] 0.02 | entinostat 0.028 | vorinostat -0.016 | citarinostat 0.029 | silmitasertib 0.06 | [10] 0.092 | [11] -0.045

TOE1 (UniProt Q96GM8)
inactive: bafetinib 0.301 | [1] 0.033 | nilotinib 0.152 | [2] 0.178 | dasatinib 0.097 | [3] 0.017 | [4] -0.113 | [5] -0.072 | tipifarnib -0.036 | mubritinib 0.111 | [6] 0.09 | [7] -0.011 | [8] 0.104 | [9] -0.01 | entinostat -0.038 | vorinostat -0.047 | citarinostat 0.011 | silmitasertib 0.026 | [10] 0.122 | [11] -0.18

TXN2 (UniProt Q99757)
inactive: bafetinib -0.105 | [1] -0.104 | nilotinib 0.034 | [2] -0.005 | dasatinib 0.083 | [3] -0.048 | [4] 0.227 | [5] 0.013 | tipifarnib 0.059 | mubritinib 0.009 | [6] -0.039 | [7] -0.009 | [8] 0.088 | [9] 0.049 | entinostat 0.023 | vorinostat -0.072 | citarinostat 0.054 | silmitasertib -0.072 | [10] -0.09 | [11] -0.036

USP48 isoform 8 (UniProt Q86UV5)
inactive: bafetinib 0.005 | [1] -0.089 | nilotinib -0.097 | [2] -0.362 | dasatinib -0.139 | [3] -0.073 | [4] -0.041 | [5] 0.097 | tipifarnib -0.11 | mubritinib -0.021 | [6] -0.077 | [7] 0.002 | [8] -0.235 | [9] -0.125 | entinostat 0.351 | vorinostat 0.178 | citarinostat 0.177 | silmitasertib 0.094 | [10] -0.177 | [11] -0.157

WDR47 (UniProt O94967)
inactive: bafetinib 0.042 | [1] 0.004 | nilotinib 0.02 | [2] -0.046 | dasatinib -0.036 | [3] 0.067 | [4] 0.002 | [5] 0.033 | tipifarnib 0.039 | mubritinib -0.147 | [6] 0.072 | [7] -0.023 | [9] -0.065 | entinostat 0.002 | vorinostat -0.014 | citarinostat 0.014 | silmitasertib 0.089 | [10] 0.004 | [11] 0.282
active: [8] -0.224

UBE2J1 (UniProt Q9Y385)
Chain of UniProt Q9Y385 (Q9Y385 whole entry, looked up): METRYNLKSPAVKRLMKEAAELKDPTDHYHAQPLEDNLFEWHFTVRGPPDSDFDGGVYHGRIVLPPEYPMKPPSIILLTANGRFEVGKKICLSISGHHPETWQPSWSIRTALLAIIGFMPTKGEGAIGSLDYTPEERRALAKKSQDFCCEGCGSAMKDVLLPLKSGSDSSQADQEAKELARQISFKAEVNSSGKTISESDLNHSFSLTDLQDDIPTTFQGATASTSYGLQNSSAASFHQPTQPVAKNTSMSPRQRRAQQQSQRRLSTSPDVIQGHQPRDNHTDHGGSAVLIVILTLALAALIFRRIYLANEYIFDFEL
active: [10] -0.375
inactive: bafetinib 0.108 | [1] 0.023 | nilotinib -0.076 | [2] -0.09 | dasatinib -0.028 | [3] -0.189 | [4] -0.053 | [5] 0.003 | tipifarnib -0.056 | mubritinib 0.132 | [6] 0.031 | [7] -0.038 | [8] 0.07 | [9] 0.017 | entinostat -0.077 | vorinostat -0.019 | citarinostat 0.041 | silmitasertib 0.042 | [11] -0.09

VPS50 (UniProt Q96JG6)
Chain of UniProt Q96JG6 (Q96JG6 whole entry, looked up): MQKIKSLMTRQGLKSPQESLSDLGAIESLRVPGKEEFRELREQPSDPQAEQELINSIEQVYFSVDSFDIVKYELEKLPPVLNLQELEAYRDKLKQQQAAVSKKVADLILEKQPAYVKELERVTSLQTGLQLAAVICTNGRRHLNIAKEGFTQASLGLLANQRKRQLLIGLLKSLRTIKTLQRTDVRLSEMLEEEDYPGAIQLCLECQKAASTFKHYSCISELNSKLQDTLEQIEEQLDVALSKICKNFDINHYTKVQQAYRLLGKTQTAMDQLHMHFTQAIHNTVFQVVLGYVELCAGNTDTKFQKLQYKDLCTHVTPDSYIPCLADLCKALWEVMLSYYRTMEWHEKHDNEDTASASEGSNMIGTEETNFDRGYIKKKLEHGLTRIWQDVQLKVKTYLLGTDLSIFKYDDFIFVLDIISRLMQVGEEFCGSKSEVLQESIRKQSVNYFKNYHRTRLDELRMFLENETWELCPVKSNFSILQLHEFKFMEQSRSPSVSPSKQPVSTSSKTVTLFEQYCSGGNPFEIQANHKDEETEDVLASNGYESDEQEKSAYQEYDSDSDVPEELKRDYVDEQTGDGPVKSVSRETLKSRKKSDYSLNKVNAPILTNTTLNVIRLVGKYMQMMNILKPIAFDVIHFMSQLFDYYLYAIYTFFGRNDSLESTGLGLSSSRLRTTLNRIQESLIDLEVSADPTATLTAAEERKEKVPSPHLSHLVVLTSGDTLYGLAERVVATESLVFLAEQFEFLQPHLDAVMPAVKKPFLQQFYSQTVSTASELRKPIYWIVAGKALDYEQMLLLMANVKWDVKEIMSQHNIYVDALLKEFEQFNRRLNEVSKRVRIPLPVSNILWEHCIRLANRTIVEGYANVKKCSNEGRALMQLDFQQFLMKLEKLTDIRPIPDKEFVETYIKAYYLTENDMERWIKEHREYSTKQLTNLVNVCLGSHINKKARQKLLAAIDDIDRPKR
active: dasatinib -0.257
inactive: bafetinib 0.017 | [1] 0.088 | nilotinib -0.074 | [2] -0.077 | [3] 0.038 | [4] -0.019 | [5] -0.035 | tipifarnib -0.066 | mubritinib 0.045 | [6] 0.003 | [7] -0.073 | [8] -0.11 | [9] -0.046 | entinostat 0.06 | vorinostat 0.099 | citarinostat 0.068 | silmitasertib 0.06 | [10] 0.037 | [11] 0.003

Reference: the supplement of paper PMC10849652
